Measured values taken from PubChem BioAssay.
Active and inactive are the calls of the source.

Tests used:
[1] = tested on: PRMT1 (protein arginine N-methyltransferase 1); experiment: small molecules binding arginine methyltransferase PRMT1 – biochemical, small-molecule microarray, 635 nm fluorescence, primary screen (AID 1088); settings: higher = more signal;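 also: binding of Prmt1 protein to compounds spotted on small-molecule microarray slides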
[2] = growth effects on S. cerevisiae YJM789 – YJM789 clinical isolate, OD600, 24 h, basal, primary screen (AID 1089); settings: higher = more signal, called active from +8 up or from −8 down;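 also: growth of clinical yeast isolate S. cerevisiae YJM 789 seeded 1000 cells per well; test concentration not given here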
[3] = S. pombe growth modifiers, basal conditions – strain 972, OD600, 24 h, no modulator, primary screen (AID 1090);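 also: basal condition with compound alone and no growth modifier present; test concentration not given here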; settings: S. pombe 972 growth, higher = more signal, called active from +8 up or from −8 down
[4] = budding yeast growth modifiers under rapamycin – strain BY4716, OD600, 96 h, primary screen (AID 1091); also: test concentration not given here; settings: S. cerevisiae BY4716 + rapamycin, higher = more signal, called active from +8 up or from −8 down
[5] = target: Torsin-1A-interacting protein 2 (Homo sapiens) (UniProt Q8NFQ8); experiment: small molecules binding lysate-expressed LULL1 – cell lysate, human LULL1 lysate, 635/667 nm fluorescence, primary screen (AID 1092); settings: small-molecule microarray, hLULL1 lysate binding, 635 nm fluorescence; higher = more signal;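 also: probe is lysate of COS7 cells overexpressing human LULL1; score merges per-feature 667 nm fluorescence with signal-to-noise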
Sequence of Torsin-1A-interacting protein 2 (Homo sapiens) (Q8NFQ8 whole entry, looked up): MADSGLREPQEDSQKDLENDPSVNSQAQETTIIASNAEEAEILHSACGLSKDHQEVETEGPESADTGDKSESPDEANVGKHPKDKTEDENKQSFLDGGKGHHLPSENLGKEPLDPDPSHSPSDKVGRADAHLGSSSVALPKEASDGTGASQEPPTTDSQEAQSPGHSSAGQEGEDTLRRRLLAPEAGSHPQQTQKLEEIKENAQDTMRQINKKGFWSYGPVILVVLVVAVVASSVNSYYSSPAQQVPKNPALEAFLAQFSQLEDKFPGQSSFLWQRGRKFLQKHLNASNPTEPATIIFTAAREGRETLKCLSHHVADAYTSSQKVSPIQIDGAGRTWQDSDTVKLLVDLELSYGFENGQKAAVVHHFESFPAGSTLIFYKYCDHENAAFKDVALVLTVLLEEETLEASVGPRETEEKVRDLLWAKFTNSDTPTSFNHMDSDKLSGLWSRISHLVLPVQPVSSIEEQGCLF

[6] = optical density change of DRC41 E. coli – strain DRC41, OD650, 24 h, E. coli filamentation project, primary screen (AID 1093);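 also: MC1000 strain lacking acrAB efflux and sulA so SOS filamentation is blocked; test concentration not given here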; settings: E. coli DRC41 growth, higher = more signal, called active from +8 up or from −8 down
[7] = probe aLefty2 binding to arrayed compounds – biochemical, biotinylated probe, 635/667 nm fluorescence, primary screen (AID 1094); settings: small-molecule microarray, higher = more signal;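 also: score merges spot fluorescence near 667 nm with spot signal-to-noise ratio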
[8] = tested on: Noggin (protein binding on small-molecule microarray); experiment: small molecules binding Noggin protein – biochemical, 635/667 nm fluorescence, primary screen (AID 1095); settings: 635 nm fluorescence, higher = more signal;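 also: score merges 667 nm feature fluorescence with signal to noise over triplicate slides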
[9] = target: Neurogenic locus notch homolog protein 3 (Homo sapiens) (UniProt Q9UM47); experiment: small molecules binding NOTCH3 protein – biochemical, 635/667 nm fluorescence, primary screen (AID 1096); settings: small-molecule microarray, 635 nm fluorescence, higher = more signal
Sequence of Neurogenic locus notch homolog protein 3 (Homo sapiens) (Q9UM47 whole entry, looked up): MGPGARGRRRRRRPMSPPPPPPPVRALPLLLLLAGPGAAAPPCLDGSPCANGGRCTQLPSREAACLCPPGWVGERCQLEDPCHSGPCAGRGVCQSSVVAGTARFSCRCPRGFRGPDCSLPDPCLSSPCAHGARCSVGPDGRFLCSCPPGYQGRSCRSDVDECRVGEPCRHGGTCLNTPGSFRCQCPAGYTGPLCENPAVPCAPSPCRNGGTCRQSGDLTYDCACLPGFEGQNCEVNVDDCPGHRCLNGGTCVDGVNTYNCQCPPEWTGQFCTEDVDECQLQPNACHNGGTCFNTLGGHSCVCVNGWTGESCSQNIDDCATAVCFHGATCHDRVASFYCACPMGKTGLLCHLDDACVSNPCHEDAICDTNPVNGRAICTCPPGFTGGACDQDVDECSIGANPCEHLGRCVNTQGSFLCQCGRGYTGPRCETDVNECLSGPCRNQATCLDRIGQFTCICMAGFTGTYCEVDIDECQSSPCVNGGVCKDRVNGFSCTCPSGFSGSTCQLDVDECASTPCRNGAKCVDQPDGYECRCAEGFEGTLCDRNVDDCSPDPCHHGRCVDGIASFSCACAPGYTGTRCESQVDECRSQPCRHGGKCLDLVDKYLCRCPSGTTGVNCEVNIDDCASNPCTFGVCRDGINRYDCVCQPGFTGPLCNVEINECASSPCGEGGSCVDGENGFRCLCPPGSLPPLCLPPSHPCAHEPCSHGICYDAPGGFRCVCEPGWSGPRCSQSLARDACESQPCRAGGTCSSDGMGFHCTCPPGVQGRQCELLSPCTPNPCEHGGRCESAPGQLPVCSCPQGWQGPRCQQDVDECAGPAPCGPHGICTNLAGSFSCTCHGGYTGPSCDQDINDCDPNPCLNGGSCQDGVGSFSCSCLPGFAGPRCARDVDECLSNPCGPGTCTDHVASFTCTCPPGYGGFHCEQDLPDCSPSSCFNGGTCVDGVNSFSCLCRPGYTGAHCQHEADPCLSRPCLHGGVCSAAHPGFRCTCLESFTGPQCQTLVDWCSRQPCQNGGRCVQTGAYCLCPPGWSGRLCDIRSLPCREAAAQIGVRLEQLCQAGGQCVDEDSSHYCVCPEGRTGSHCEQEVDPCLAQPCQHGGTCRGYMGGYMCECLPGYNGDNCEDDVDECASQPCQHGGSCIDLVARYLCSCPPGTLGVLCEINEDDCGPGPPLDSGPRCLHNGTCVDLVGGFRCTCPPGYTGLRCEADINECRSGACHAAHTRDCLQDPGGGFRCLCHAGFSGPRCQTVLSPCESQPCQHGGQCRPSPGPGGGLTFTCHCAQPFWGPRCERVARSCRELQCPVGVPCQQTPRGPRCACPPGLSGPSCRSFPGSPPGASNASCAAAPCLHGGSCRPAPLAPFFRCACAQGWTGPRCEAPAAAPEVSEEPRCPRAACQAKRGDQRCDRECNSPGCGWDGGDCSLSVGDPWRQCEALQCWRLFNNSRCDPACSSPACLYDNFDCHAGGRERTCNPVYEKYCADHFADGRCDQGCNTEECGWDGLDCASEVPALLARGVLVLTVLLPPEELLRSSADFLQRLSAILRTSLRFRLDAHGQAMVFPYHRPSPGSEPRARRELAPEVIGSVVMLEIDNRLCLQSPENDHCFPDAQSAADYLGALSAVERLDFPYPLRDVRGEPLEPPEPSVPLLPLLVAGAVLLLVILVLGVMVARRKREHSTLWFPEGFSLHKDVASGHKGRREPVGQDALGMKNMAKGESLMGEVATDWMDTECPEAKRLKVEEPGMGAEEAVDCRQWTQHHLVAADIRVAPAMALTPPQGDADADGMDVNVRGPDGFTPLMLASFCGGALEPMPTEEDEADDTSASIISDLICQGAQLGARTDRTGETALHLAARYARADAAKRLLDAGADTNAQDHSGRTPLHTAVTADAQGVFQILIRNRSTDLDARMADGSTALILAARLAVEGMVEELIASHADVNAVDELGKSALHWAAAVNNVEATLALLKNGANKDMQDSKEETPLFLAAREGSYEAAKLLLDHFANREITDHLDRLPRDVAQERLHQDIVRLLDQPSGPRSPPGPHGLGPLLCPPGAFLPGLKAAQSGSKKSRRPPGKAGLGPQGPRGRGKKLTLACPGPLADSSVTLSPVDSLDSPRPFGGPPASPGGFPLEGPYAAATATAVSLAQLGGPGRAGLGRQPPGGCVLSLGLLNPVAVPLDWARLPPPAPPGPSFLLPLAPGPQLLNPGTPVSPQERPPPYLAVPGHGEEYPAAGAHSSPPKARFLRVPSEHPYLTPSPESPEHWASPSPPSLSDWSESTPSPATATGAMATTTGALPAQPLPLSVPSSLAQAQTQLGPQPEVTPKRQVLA

[10] = probe aEGFR binding to arrayed compounds – biochemical, biotinylated probe, 635/667 nm fluorescence, primary screen (AID 1097); settings: small-molecule microarray, higher = more signal;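 also: probe is a biotinylated anti-EGFR antibody binding compounds printed on slides; score combines fluorescence near 667 nm and signal to noise of each spot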
[11] = tested on: Plasmodium falciparum Sir2 (PF13_0152, Sir2A); experiment: Plasmodium falciparum Sir2A binding compounds – biochemical, small-molecule microarray, 635 nm fluorescence, primary screen (AID 1098); settings: fluorescence 635 nm, higher = more signal;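 also: score merges spot fluorescence intensity with its signal-to-noise ratio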
[12] = probe aDKK1 binding to arrayed compounds – biochemical, biotinylated probe, 635/667 nm fluorescence, primary screen (AID 1099); settings: small-molecule microarray, higher = more signal;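 also: score merges 667nm spot fluorescence with signal to noise across triplicate slides; reference of the scale not given here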
[13] = probe aCHRDL2 binding to arrayed compounds – biochemical, biotinylated probe, 635/667 nm fluorescence, primary screen (AID 1100); settings: small-molecule microarray, higher = more signal
[14] = change in splice reporter luminescence, either direction, cell-based, HEK293, spliceosome inhibition project, primary screen (AID 1101); settings: HEK293 splicing luciferase reporter, 24 h, higher = more signal, called active from +8 up or from −8 down;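 also: HEK293 cells carrying a splicing-competent luciferase reporter gene; test concentration not given here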
[15] = target: Fibroblast growth factor 10 (Homo sapiens) (UniProt O15520); experiment: compounds binding fibroblast growth factor 10 – biochemical, small-molecule microarray, 635 nm fluorescence, primary screen (AID 1102); settings: FGF10 binding, fluorescence 635 nm, higher = more signal
Sequence of Fibroblast growth factor 10 (Homo sapiens) (O15520 whole entry, looked up): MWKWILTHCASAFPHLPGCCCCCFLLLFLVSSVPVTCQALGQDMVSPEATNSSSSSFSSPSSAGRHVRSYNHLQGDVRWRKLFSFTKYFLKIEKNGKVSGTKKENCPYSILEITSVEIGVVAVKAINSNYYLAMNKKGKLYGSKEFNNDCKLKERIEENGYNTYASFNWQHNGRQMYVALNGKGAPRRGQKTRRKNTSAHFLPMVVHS

[16] = tested on: glycogen synthase kinase-3 (GSK3A per assay name; protocol says GSK3B); experiment: compounds binding glycogen synthase kinase-3 – biochemical, small-molecule microarray, 635 nm fluorescence, GSK3A, primary screen (AID 1103); settings: fluorescence 635 nm, higher = more signal; also: the record names both GSK3A and GSK3B
[17] = target: Epidermal growth factor receptor (Homo sapiens) (UniProt P00533); experiment: compounds binding epidermal growth factor receptor – biochemical, small-molecule microarray, 635 nm fluorescence, primary screen (AID 1104); settings: EGFR binding, higher = more signal;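 also: score merges 667 nm emission intensity with spot signal to noise over triplicate slides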
Sequence of Epidermal growth factor receptor (Homo sapiens) (P00533 whole entry, looked up): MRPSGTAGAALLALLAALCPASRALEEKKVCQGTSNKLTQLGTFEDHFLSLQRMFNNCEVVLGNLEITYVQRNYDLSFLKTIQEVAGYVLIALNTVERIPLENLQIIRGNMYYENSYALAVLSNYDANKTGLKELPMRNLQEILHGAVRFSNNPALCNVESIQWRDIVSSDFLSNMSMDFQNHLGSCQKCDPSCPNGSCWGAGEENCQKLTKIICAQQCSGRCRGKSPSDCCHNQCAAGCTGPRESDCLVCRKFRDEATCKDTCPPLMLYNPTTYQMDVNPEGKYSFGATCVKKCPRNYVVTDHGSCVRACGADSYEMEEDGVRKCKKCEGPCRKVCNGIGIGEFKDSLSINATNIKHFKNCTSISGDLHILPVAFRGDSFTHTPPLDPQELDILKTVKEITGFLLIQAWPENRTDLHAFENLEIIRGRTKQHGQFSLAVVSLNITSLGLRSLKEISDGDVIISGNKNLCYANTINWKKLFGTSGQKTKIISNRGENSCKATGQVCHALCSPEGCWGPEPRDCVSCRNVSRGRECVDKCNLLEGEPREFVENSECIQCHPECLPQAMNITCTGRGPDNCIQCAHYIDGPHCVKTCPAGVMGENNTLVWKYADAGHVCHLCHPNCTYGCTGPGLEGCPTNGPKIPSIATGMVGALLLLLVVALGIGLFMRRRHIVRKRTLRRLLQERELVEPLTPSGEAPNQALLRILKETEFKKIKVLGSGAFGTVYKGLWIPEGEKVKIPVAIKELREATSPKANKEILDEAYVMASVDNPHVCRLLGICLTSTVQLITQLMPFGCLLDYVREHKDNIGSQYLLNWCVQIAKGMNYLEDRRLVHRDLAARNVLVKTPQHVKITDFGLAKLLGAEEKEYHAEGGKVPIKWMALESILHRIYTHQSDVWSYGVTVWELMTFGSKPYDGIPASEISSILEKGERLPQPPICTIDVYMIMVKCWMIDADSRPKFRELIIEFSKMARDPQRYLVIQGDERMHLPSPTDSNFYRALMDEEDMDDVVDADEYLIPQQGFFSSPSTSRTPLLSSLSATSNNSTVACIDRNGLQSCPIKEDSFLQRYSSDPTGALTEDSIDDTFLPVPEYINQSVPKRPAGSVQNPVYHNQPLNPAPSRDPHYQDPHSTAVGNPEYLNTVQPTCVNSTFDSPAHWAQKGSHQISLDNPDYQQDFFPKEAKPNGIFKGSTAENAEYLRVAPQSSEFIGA

[18] = target: Follistatin-related protein 3 (Homo sapiens) (UniProt O95633); experiment: compounds binding follistatin-related protein 3 – biochemical, small-molecule microarray, 635 nm fluorescence, primary screen (AID 1105); settings: FSTL3 binding, higher = more signal;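 also: score merges emission near 667 nm and signal to noise per printed spot across three slides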
Sequence of Follistatin-related protein 3 (Homo sapiens) (O95633 whole entry, looked up): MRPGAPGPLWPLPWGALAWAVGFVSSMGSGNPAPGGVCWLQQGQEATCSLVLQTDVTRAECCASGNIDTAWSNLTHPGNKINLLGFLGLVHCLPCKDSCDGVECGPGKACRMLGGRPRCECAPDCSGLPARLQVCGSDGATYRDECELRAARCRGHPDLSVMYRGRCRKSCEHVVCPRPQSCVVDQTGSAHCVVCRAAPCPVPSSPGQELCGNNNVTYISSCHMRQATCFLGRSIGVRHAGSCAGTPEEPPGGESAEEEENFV

[19] = target: Dickkopf-related protein 1 (Homo sapiens) (UniProt O94907); experiment: small molecules binding DKK1 protein – biochemical, small-molecule microarray, 635 nm fluorescence scan, primary screen (AID 1106); settings: higher = more signal;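 also: score merges emission near 667 nm with signal to noise over three replicate slides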
Sequence of Dickkopf-related protein 1 (Homo sapiens) (O94907 whole entry, looked up): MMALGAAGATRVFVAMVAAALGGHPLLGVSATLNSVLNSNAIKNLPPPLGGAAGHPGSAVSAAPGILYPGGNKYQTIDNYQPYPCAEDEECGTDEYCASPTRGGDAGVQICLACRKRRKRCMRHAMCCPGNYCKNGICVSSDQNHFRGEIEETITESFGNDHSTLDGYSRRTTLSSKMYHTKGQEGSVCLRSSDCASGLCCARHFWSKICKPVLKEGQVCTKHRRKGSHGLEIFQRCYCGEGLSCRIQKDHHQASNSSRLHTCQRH

[20] = tested on: Inhibin beta A chain (activin A); experiment: small molecules binding activin A – biochemical, small-molecule microarray, 635 nm fluorescence scan, primary screen (AID 1107); settings: INHBA, higher = more signal;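 also: mouse activin A protein probed at 4.33 µg/mL on printed slides; score merges bound-protein fluorescence near 667 nm with spot signal-to-noise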

| SMILES | composite z-score [1] | z-score [2] | z-score [3] | z-score [4] | composite z-score [5] | z-score [6] | composite z-score [7] | composite z-score [8] | composite z-score [9] | composite z-score [10] | composite z-score [11] | composite z-score [12] | composite z-score [13] | z-score [14] | composite z-score [15] | composite z-score [16] | composite z-score [17] | composite z-score [18] | composite z-score [19] | composite z-score [20] |
| --- | --- | --- | --- | --- | --- | --- | --- | --- | --- | --- | --- | --- | --- | --- | --- | --- | --- | --- | --- | --- |
| COCCCNC(=O)[C@@]1(Sc2ccc(C)cc2)CC(=O)N(C2Cc3ccccc3C2)[C@@H]1c1ccc(CO)cc1 | 0.585 | 0.0853 (inactive) | -1 (inactive) | -0.798 (inactive) | 3.11 | -1.27 (inactive) | -0.236 | -1.72 | -0.314 | -0.254 | 1.06 | 0.106 | 0.899 | -0.866 (inactive) | -1.39 | -0.429 | -0.787 | -1.42 | -1.76 | -0.115 |
| CC1CC/C=C\[C@H]2OC34C=CCN(Cc5ccccc5)C(=O)[C@H]3N(C(CO)C(C)C)C(=O)[C@@H]4C2C(=O)O1 (stereo not given in full) | -0.856 | 0.0869 (inactive) | -0.978 (inactive) | 0.101 (inactive) | 0.251 | 0.154 (inactive) | -0.0042 | -0.964 | -1.1 | 0.244 | 0.659 | -0.239 | 0.146 | -0.124 (inactive) | -0.871 | -0.484 | -0.471 | -0.902 | -0.415 | 1.09 |
| CCOC(=O)C[C@H]1[C@H](OC(=O)c2ccccc2-c2ccccc2)[C@@H](NC(=O)c2ccc3ccccc3n2)c2cc(OCCCO)ccc2N1C(=O)Cc1ccc(OC)cc1 | 0.115 | 0.59 (inactive) | -0.167 (inactive) | -0.0843 (inactive) | 0.346 | -0.776 (inactive) | -0.111 | 0.287 | 0.384 | -0.12 | -0.235 | 0.0006 | -0.302 | -0.378 (inactive) | 0.463 | 0.0131 | 0.238 | 0.176 | 0.0349 | 0.711 |
| [N-]=[N+]=Nc1ccccc1C[C@@]1(C(=O)NCCN2CCOCC2)N=C(c2ccc(OCCCO)cc2)O[C@@H]1c1ccccc1N=[N+]=[N-] | 1.55 | -2.36 (inactive) | -14.1 (active) | -0.321 (inactive) | 3.19 | -0.485 (inactive) | 0.0672 | 0.325 | 0.811 | 0.0045 | 1.53 | 0.664 | 1.04 | -0.222 (inactive) | 0.968 | 1.31 | -0.172 | 0.453 | 0.136 | 0.691 |
| Cc1ccc(S[C@]2(C(=O)NCC(F)(F)F)CC(=O)N(Cc3cc(C(F)(F)F)cc(C(F)(F)F)c3)[C@@H]2c2ccc(CO)cc2I)cc1 | -0.0631 | -2.58 (inactive) | -2.58 (inactive) | -0.857 (inactive) | -0.0923 | -0.3 (inactive) | -0.054 | -0.716 | -1.32 | -0.556 | 1.4 | -0.647 | 1.02 | -0.719 (inactive) | -1.03 | -0.466 | -0.552 | 0.0535 | -1.26 | 0.948 |
| O[C@@H](Cc1ccccc1)[C@@H](/C=C/C1CC1)N(CC#Cc1ccccc1)Cc1ccccc1Br | -0.0917 | 0.298 (inactive) | 0.398 (inactive) | 1.43 (inactive) | 0.461 | 0.247 (inactive) | 0.0166 | -1.33 | -0.817 | -0.339 | -0.0214 | -0.107 | 1.38 | -1.39 (inactive) | -1.36 | -0.689 | -1.29 | -1.62 | -1.88 | 0.171 |
| Cc1ccc(S[C@]2(C(=O)NCc3ccccc3)CC(=O)N(C3CCCCC3)[C@@H]2c2ccc(CO)cc2I)cc1 | 1.15 | -0.727 (inactive) | -0.462 (inactive) | 0.861 (inactive) | 2.72 | -0.455 (inactive) | -0.0948 | 0.147 | 0.237 | -0.139 | 1.25 | -0.0018 | 0.379 | -1.49 (inactive) | 0.861 | 0.1 | -0.104 | 0.226 | -0.358 | -0.0734 |
| CCCCC(=C=CC[C@H](O)c1ccc(OCCO)cc1)CCO | -0.0461 | -0.879 (inactive) | -0.982 (inactive) | -1.02 (inactive) | 2.24 | -0.0915 (inactive) | -0.179 | -0.124 | -0.65 | -0.232 | 0.69 | -0.194 | 0.208 | -0.0149 (inactive) | 0.0655 | -0.686 | -0.709 | -0.24 | -0.704 | 0.817 |
| COc1cc(NN2C(C(O)c3ccco3)C=CC3C(=O)N(C)C(=O)C32)cc(OC)c1OC (stereo not given) | 0.865 | -0.0402 (inactive) | 1.06 (inactive) | 0.462 (inactive) | 0.873 | -1.87 (inactive) | 0.413 | 0.382 | -0.254 | 0.232 | 1.5 | 0.88 | 0.469 | 0.579 (inactive) | 0.138 | 1.1 | -0.169 | 0.0253 | 0.216 | 0.752 |
| O=C(NCCN1CCOCC1)[C@@H]1c2ccccc2C(=O)N(C2Cc3ccccc3C2)[C@H]1c1ccc(CO)cc1 | 0.925 | -2.95 (inactive) | -0.534 (inactive) | -0.979 (inactive) | 3.2 | 1.78 (inactive) | -0.0145 | -0.398 | 0.123 | -0.214 | 0.909 | 0.0974 | 0.852 | -1.38 (inactive) | -0.223 | 1.05 | -0.812 | -0.414 | -0.666 | -0.363 |
